In PubChem BioAssay (EPA / NIEHS) one finds outcome and AC50 data, which are given here for 38 compounds.

Inconclusive results are not listed. Activity calls are given as the source filed them. How the source made its calls: active means hit-call score of the fitted dose curve at least 0.9, where 1 is the maximum; inconclusive means response in the unintended direction; inactive means score below 0.9.

The assay in a line: ACEA_ER_AUC_viability: ACEA Biosciences xCELLigence Real-Time Cell Analysis on Estrogen Receptor Agonism for Viability (AID 2283782).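 Further: continuous compound exposure with impedance area under curve over 80 h; hit means loss of impedance signal meaning reduced cell growth or viability.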 The gist of the method: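 T47D cells preconditioned in phenol red-free RPMI with charcoal-stripped FBS, then dosed with 8-point 1:4 series from 100 uM (up to 0.5% DMSO). Impedance monitored up to ~80 h; area-under-curve loss versus DMSO taken as viability.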
Consider `C=C(C)C(=O)OCCOCCOCCOC(=O)C(=C)C`, for which the compound was classed as inactive.
For the compound `CC/C=C\CCOC(=O)CC`, the compound was classed as inactive.
As a reminder, the AC50 is the midpoint of the concentration-response curve, whichever way the signal moves. For `c1ccc(CN(Cc2ccccc2)Cc2ccccc2)cc1`, the half-maximal activity concentration (AC50) was 89 µM (active).
Turning to `O=C1CCCC=CCCCCCCCCCC1`, the half-maximal activity concentration (AC50) was 84.1 µM (active).
On to `CCc1ncc(C)[nH]1`, for which the result was inactive.
Still for that read-out and setting: with `COCCOC(=O)c1ccccc1C(=O)OCCOC` the entry was “inactive”.
On to `CC(=O)C1(C)CC2=C(CCCC2(C)C)CC1C` (stereo not drawn), for which the AC50 was 50 µM (active).
`CCCCOC(=O)CCCCCCCC(=O)OCCCC`: the result was inactive.
For the compound `C=CC(=O)OCCC#N`, the concentration at half-maximal activity (AC50) was 66.7 µM (active).
Take `CCCCCCCC(=O)OCC(O)CO` (stereo not drawn): the result was inactive.
As for `COC(=O)c1ccc(OC)cc1`, the compound was called inactive.
For the compound `CCCCCC(C=O)=Cc1ccccc1`, the AC50 was 80 µM (active).
On to `CCOC(=O)c1ccc(N)cc1`, for which the result was inactive.
On to `COc1ccccc1N=Nc1c(S(=O)(=O)O)cc2cc(S(=O)(=O)O)cc(NC(C)=O)c2c1O`, for which the call was inactive.
The same measure, in the same setting: with `CCCC(=O)c1ccccc1` the entry was “inactive”.
For `CC(C)OCCO`, the outcome was inactive.
As to `COCCOCCOCCO`, the compound was called inactive.
Still for that read-out and setting: the result for `CC(C)(CO)[C@@H](O)C(=O)NCCC(=O)O` reads “inactive”; that for `CC(C)CC(C)CC(O)CC(C)C` (stereo not drawn), “inactive”; that for `CC1CC(O)CC(C)(C)C1` (stereo not drawn), “inactive”.
For the compound `COC(C)(C)CC(C)=O`, the result was inactive.
The same measure, in the same setting: the result for `C=CC(C)C#N` (stereo not drawn) reads “inactive”; that for `CC(C)=CCCC(C)CC(=O)O` (stereo not drawn), “inactive”.
In the case of `CCCC[P+](CCCC)(CCCC)CCCC`, the concentration at half-maximal activity (AC50) was 91.7 µM (active).
On to `O=C(O)c1cccnc1C(=O)O`, for which the call was inactive.
With `CCc1cc(C(C)(C)C)c(O)c(C(C)(C)C)c1`, the half-maximal activity concentration (AC50) is 81.8 µM (active).
In the case of `CCCCN(CCCC)C(=O)N(CCCC)CCCC`, the half-maximal activity concentration (AC50) was 80.4 µM (active).
As for `CC=CC=CCOC(=O)C(C)C`, the half-maximal activity concentration (AC50) was 76.8 µM (active).
For `C/C=C(\C)C(=O)OCCc1ccccc1`, the half-maximal activity concentration (AC50) was 67.4 µM (active).
With `NCc1ccco1`, the result was inactive.
`C=C(C)[C@H]1CC=C(C)C(=O)C1`: the compound was called inactive.
Turning to `Cc1occc(=O)c1OC(=O)C(C)C`, the compound was called inactive.
Same read-out and setting: the result for `CC=Cc1ccc(OCC)c(O)c1` reads “inactive”; that for `CC(C)NCC(O)COc1ccc(CC(N)=O)cc1` (stereo not drawn), “inactive”; that for `CC(C)CCOC(=O)c1ccccc1`, “inactive”.
On to `OC[C@H]1O[C@@H]2O[C@H]3[C@H](O)[C@@H](O)[C@@H](O[C@H]4[C@H](O)[C@@H](O)[C@@H](O[C@H]5[C@H](O)[C@@H](O)[C@@H](O[C@H]6[C@H](O)[C@@H](O)[C@@H](O[C@H]7[C@H](O)[C@@H](O)[C@@H](O[C@H]8[C@H](O)[C@@H](O)[C@@H](O[C@H]9[C@H](O)[C@@H](O)[C@@H](O[C@H]1[C@H](O)[C@H]2O)O[C@@H]9CO)O[C@@H]8CO)O[C@@H]7CO)O[C@@H]6CO)O[C@@H]5CO)O[C@@H]4CO)O[C@@H]3CO`, for which the outcome was inactive.
Consider `C=C(C)C(=O)OCCOC1CC2CC1C1C=CCC21` (stereo not drawn), for which the half-maximal activity concentration (AC50) is 48.6 µM (active).
For `CS(=O)(=O)c1ccc(Cl)cc1`, the outcome was inactive.
